Bioassay records (PubChem BioAssay)
Only some compounds are listed: those with a hit (about 19% of all), similar ones and a draw of the others.
HT1080 IDH1KD tx – toxicity to HT-1080 IDH1 knockdown cells (counter line) | Potency, µM (doses to about 46.1 µM), without a hit: top-dose activity, negative = toxicity, usual class: cytotoxic | AID 686971 | HT-1080 IDH1 knockdown viability, ATP luminescence, 48 h | 2% of 360,000 active;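 note: potency is the fitted concentration of half-maximal effect; 0% = DMSO wells and -100% = cell-free medium wells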
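Viability of IDH1-knockdown HT-1080 fibrosarcoma cells was assessed by CellTiter-Glo after 48 h at 37 °C with titrated compound; concentration-effect curves were classified by fit quality and response size.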
IL1B secr inh – inhibitors of inflammasome signaling (IL-1 beta secretion); THP-1 LPS/ATP IL-1B secretion, AlphaLISA, 16 h; hits give low values; activity change, % at 57.5 µM; 4.7% of 360,000 active; in the data active = activity change below about -50%; inconclusive = mostly about -30% to -49%
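THP-1 cells pretreated 1 hr with compounds (up to 57.5 uM final), then stimulated with LPS (250 ng/mL final) plus ATP (1.25 mM final); secreted IL-1B measured by AlphaLISA after 16 hr, decreased signal indicating inhibition.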
DT40 TDP1 no CPT – qHTS for Inhibitors of human tyrosyl-DNA phosphodiesterase 1 (TDP1): qHTS in cells in absence of CPT. DT40 Tdp1-/- hTDP1 cells, no CPT, ATP luminescence, 48 h. 15% of 420,000 active. Potency, µM (highest dose often 46.2 µM), for inactives: top-dose activity change, negative = growth inhibition, actives largely listed as inhibitors; note: potency is the fitted concentration of half-maximal effect; nearly all actives have a fitted effect of over 55% in size
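No-CPT arm: Tdp1-/-;hTDP1 DT40 cells (400/well) plus compounds, incubated ≥48 hr at 37 °C. Readout CellTiter-Glo luminescence.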
HT1080NT lethal – kills 2HG-producing HT-1080-NT fibrosarcoma cells | Potency, µM (titrated, usually from 46.1 µM), inactives show at the highest dose activity, negative = less viability, actives largely listed as cytotoxic | HT-1080-NT fibrosarcoma viability, CellTiter-Glo ATP luminescence, 48 h | 1.6% of 360,000 active;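 note: NT is the 2HG producing partner of a matched IDH1 knockdown line; potency is the fitted concentration of half-maximal effect; 0% = DMSO-treated cells and -100% = media-only wells without cells; nearly all actives have a fitted effect of over 55% in size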
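Fibrosarcoma NT cells, 750 per well in 5% FBS RPMI, were exposed to compound for 48 hours. Viability: CellTiter-Glo luminescence.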
DT40 TDP1 CPT – DT40-hTDP1 cell growth loss with CPT; chicken DT40 Tdp1-/-;hTDP1 cells + 20 nM CPT, ATP luminescence, 48 h; Potency, µM (series often up to 46.2 µM), for inactives: at the top dose activity change, negative = growth inhibition, usual class: inhibitors; 12% of 420,000 active; note: potency is the fitted concentration of half-maximal effect; nearly all actives have a fitted effect of over 55% in size
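Chicken DT40 Tdp1-/- cells stably complemented with human TDP1 were seeded at 400 cells/well in medium containing 20 nM camptothecin, exposed to pin-transferred compounds, and grown at 37 °C for at least 48 hr. Viability was read as ATP luminescence.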
Starred values were filed as active, the others as inactive; i = inactive; ? = inconclusive; . = no result given; [ ] = remark or other dose. Unless noted, calls come from the whole dose curve; as a rule, active = well fitted curve in the direction sought with a large enough effect; inconclusive = small, poorly fitted or top-dose-only effect, or another doubt; inactive = no such curve, though single readings can be large; an effect the other way counts as inactive or inconclusive. Unless noted, % is set by controls: 0 for no effect and ±100 for the full control effect.

SMILES | HT1080 IDH1KD tx | IL1B secr inh | DT40 TDP1 no CPT | HT1080NT lethal | DT40 TDP1 CPT
Cc1ccc(S(=O)(=O)Nc2cc(=O)[nH]c3c2CCC3)cc1 | ? | -9.7 | ? | 15.4% | 4.0%
COc1ccc(C(=O)N(CCc2ccccc2)Cc2ccccc2)cc1S(=O)(=O)N1CCOCC1 | 0.7% | -11.8 | 16.4µM* | -1.7% | 23.1µM*
COc1cccc(NC(=O)C2CCC(CNS(=O)(=O)c3ccc4c(c3)CC(C)N4C(C)=O)CC2)c1 (centres undefined) | -20.9% | 23.8 | 18.4µM* | -11.1% | 23.1µM*
CCNS(=O)(=O)c1cc(OC)ccc1OC | 0.3% | 17.0 | -4.3% | 4.8% | 6.9%
Nc1nc(SCC(=O)Nc2ccc(C(F)(F)F)cc2)[nH]c(=O)c1NC(=O)c1ccc(F)c(F)c1 | 0.0% | i | 0.3% | -1.8% | -14.6%
COc1cccc(-c2cc3c(c(OC)c2)OCCN(S(=O)(=O)c2ccccc2OC(F)(F)F)C3)n1 | . | . | -6.2% | . | 2.6%[9.04 µM]
COc1cccc(-c2cnc(C(O)c3cccc(CN4CCCCC4)c3)[nH]2)c1 (centres undefined) | 4.9% | -7.8 | -16.3% | 8.2% | ?
CCc1nnc(NC(=O)CSc2ccc(-c3nc4ccc(C)cc4[nH]3)cn2)s1 | 4.3% | 8.4 | ? | -1.1% | ?
COc1ccc(F)c(CN2CCOc3ccc(CN4CCC(O)(c5cccnc5)CC4)cc3C2)c1 | . | . | ? | . | -6.9%[9.04 µM]
COc1ccc(OC)c(CNC(=O)CCCn2nc(C)c3c(C)n(-c4ccc(C)cc4)nc3c2=O)c1 | . | . | 20.6µM* | . | 23.1µM*
O=c1[nH]c(C2CCN(S(=O)(=O)c3ccc([N+](=O)[O-])cc3)CC2)nc2c1nnn2Cc1ccccc1 | 2.7% | 15.1 | ? | 14.2% | ?
CN(C)CC1CCC/C(=C\c2ccc(OC(=O)/C=C/c3ccc(Cl)c(Cl)c3)cc2)C1=O (centres undefined) | -1.7% | ? | 0.92µM* | 1.6% | 0.731µM*
COc1ccc(Cl)cc1NC(=O)CN(C)C(C)C(=O)NC(=O)NC1CCCCC1 (centres undefined) | -10.7% | ? | 18.4µM* | -9.3% | ?
CCC(C)NC(=O)Cn1c(=O)n(Cc2ccc(C(=O)NCc3ccc(C)cc3)cc2)c(=O)c2ccccc21 (centres undefined) | . | . | 23.1µM* | . | 10.3µM*
Cc1ccccc1-n1c(SCC(=O)N2CCCC2)nnc1-c1ccccn1 | -5.7% | 19.1 | -12.5% | -3.8% | -3.1%
O=c1[nH]c(C2CCN(S(=O)(=O)c3ccc(C(F)(F)F)cc3)CC2)nc2c1nnn2Cc1ccc(F)cc1 | ? | -57.4* | ? | -29.7% | ?
CCOc1ccc(NC(=O)CCS(=O)(=O)c2ccc(Br)cc2)cc1 | 3.7% | 5.0 | 23.1µM* | 4.1% | ?
C/C(=N\NC(=O)c1ccn(C)n1)c1ccc(NC(=O)C2CCC2)cc1 | -6.6% | -2.5 | 2.8% | 0.5% | ?
CN(C)CCNC(=O)c1cccc(-c2cnc3c(NC=O)cc(-c4cc(F)c(F)c(F)c4)cn23)c1 | 18.4µM* | 81.5 | 3.26µM* | ? | 4.11µM*
COc1ccccc1N1CCN(CC(=O)Nc2cc(C)nn2-c2nc(C)cc(C)n2)CC1 | ? | 50.8 | 3.26µM* | ? | 4.11µM*
CCOc1ccc(CCNC(=O)CCc2c(C)nc3c(c(C)nn3-c3ccc(C)c(C)c3)c2C)cc1 | . | . | -2.3% | . | 1.2%
CN(CCc1ccccc1)C(CCc1ccccc1)C(=O)Nc1ccc2c(c1)OCCO2 (centres undefined) | -17.5% | 11.0 | ? | -14.2% | ?
O=C(Nc1ccccc1)Nc1cccn(Cc2c(F)cccc2Cl)c1=O | -27.2% | -61.0* | ? | -3.5% | -25.1%
C(=C\c1ccc2ccccc2n1)/c1ccccc1 | ? | 6.5 | ? | ? | ?
CC1=NN(c2ccccc2)C(=O)/C1=C\c1cn(-c2ccccc2)nc1C | 2.7% | 38.2 | -14.1% | -21.9% | ?
SMILES | HT1080 IDH1KD tx | IL1B secr inh | DT40 TDP1 no CPT | HT1080NT lethal | DT40 TDP1 CPT
CCOC(=O)c1c(-c2ccc(OC)cc2)csc1NC(=O)CCN1CCOCC1 | -1.8% | -9.9 | 18.4µM* | -7.3% | ?
Cc1ccc(C(=O)NCCC2=CCCCC2)cc1S(=O)(=O)N1CCOCC1 | 3.8% | 1.6 | ? | -2.3% | ?
COc1ccc(C(=O)CCc2ccccc2)cc1 | 22.4% | -52.4* | -2.4% | 15.2% | 1.5%
O=C(Cc1ccc(NC(=O)N2CCCCc3ccccc32)cc1)NCc1ccccc1Br | . | . | 23.1µM* | . | ?
C[C@@H]1CN([C@H](C)CO)C(=O)Cc2cc(NC(=O)CCC(F)(F)F)ccc2O[C@@H]1CN(C)S(=O)(=O)c1ccccc1 | 11.2% | -5.2 | ? | 3.9% | -28.9%
CC(=O)C12OC(C)(C)OC1CC1C3CCC4=CC(=O)C=CC4(C)C3(F)C(O)CC12C (centres undefined) | 5.7% | -56.9* | -25.8% | 7.8% | -7.5%
COc1ccccc1/C=C/c1cncc(/C=C/c2ccccc2OC)c1 | . | . | 12.6µM* | . | ?
O=C(COC(=O)c1ccc(O)cc1)NC1CCCCCC1 | -9.0% | 2.5 | -8.0% | -0.4% | 1.6%
COc1ccc(-c2cc(N)n(CCC#N)n2)c(OC)c1 | 5.8% | 18.3 | -13.1% | 6.1% | -13.0%
CCCCCCCCNC(=O)c1cccnc1SCC(=O)Nc1ccccc1OC | -12.7% | 15.0 | 20.6µM* | -8.9% | ?
Cc1ccc(Cn2cccc(NC(=O)c3ccco3)c2=O)cc1 | -9.6% | 28.2 | -16.4% | -0.6% | -12.6%
COc1ccccc1CNCc1cccc(Oc2ccccc2)c1 | ? | -82.8* | ? | -26.7% | ?
CCCCN(CCCC)CC(O)Cn1cc(/C=C/C(=O)c2ccccc2)c2ccccc21 (centres undefined) | . | . | 10.3µM* | . | 10.3µM*
COc1cc2nc(SCc3ccc(F)cc3)n(Cc3cccs3)c(=N)c2cc1OC | -10.1% | -2.5 | -13.6% | -0.4% | -42.8%
CC1=C(/C=C/C(C)=C/C=C/C(C)=C/C(=O)O)C(C)(C)CCC1 | 10.9% | 50.6 | ? | 21.8% | ?
c1ccc(-c2ccccc2OCCOCCN2CCOCC2)cc1 | -0.4% | 8.5 | -4.5% | -15.8% | -17.5%
CCC1CN(CC(=O)NC(C)c2cn(C)nc2C)Cc2cc(OC)ccc2O1 (centres undefined) | . | . | -5.7% | . | 8.6%[9.04 µM]
O=C(c1ccc2c(c1)N(Cc1ccc(F)cc1)CCS2)N1CCN(c2ccccc2)CC1 | . | . | 23.1µM* | . | 20.6µM*
CCN1C(=O)c2ccccc2Sc2ccc(NC(=O)N3CCN(c4cc(C)ccc4C)CC3)cc21 | . | . | 4.11µM* | . | 5.8µM*
O=C(/C=C/c1ccc2ccccc2n1)c1cc(Br)ccc1O | 2.2% | 44.3 | ? | -11.8% | 11.6µM*
Cc1onc(-c2ccccc2)c1-c1nnc(CN2CCN(S(=O)(=O)c3ccccc3F)CC2)o1 | -0.2% | -6.6 | ? | -2.5% | 20.6µM*
Cc1noc(C)c1COC(=O)c1cccc(S(=O)(=O)N2c3ccccc3CC2C)c1 (centres undefined) | ? | -0.3 | ? | -20.0% | ?
CC(=O)c1ccc(NC(=O)C2=CC(c3ccc(C)cc3)=NS(=O)(=O)N2C)cc1 | . | . | 4.11µM* | . | 8.2µM*
COc1ccc(S(=O)(=O)N2CCC3CC2c2cc(-c4ccc5c(c4)OCO5)ccc23)cc1 (centres undefined) | 8.2% | 33.3 | -29.8% | 16.7% | ?
C/C(=N\NC(=O)c1c(C)nc2ccccn12)c1ccc(N2CCOCC2)cc1 | 1.1% | 1.7 | -0.1% | 9.0% | 21.3%
